Holding throughout (details): primary human HUVEC with PBMC; actives raise or lower the signal
Experiment [1] in a line: BSK_LPS_PGE2: BioMAP Diversity Plus: LPS Assay for Prostaglandin E2 (PGE2) Biomarker Activity (AID 2283082).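 As to AC50: secreted prostaglandin E2 measured by ELISA in LPS-stimulated co-culture.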 Summed up: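 LPS-activated HUVEC/PBMC co-culture; cmpd dosed, 24 h; PGE2 by ELISA; bidirectional fit vs DMSO; SRB (0.1%, TCA-fixed, 560 nm) in parallel plates for overt cytotox.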
Read-out in experiment [2]: Macrophage colony-stimulating factor (MCSF), CSF1 (gene 1435)
The experiment is described as follows: BSK_LPS_MCSF: BioMAP Diversity Plus: LPS Assay for Macrophage colony-stimulating factor (MCSF) Biomarker Activity (AID 2283083). In short, it runs like this: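 HUVEC–PBMC co-culture, M-CSF measured by ELISA 24 h after chemical dosing. Fitted in both directions relative to DMSO as negative control; overt cytotoxicity assessed by SRB total-protein staining in parallel cultures.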

Read-out in experiment [3]: Tissue Factor, F3 (gene 2152)
Put plainly: BSK_LPS_TissueFactor: BioMAP Diversity Plus: LPS Assay for Tissue Factor Biomarker Activity (AID 2283084). Summed up: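 Human umbilical vein endothelial cells co-cultured with PBMC were dosed with compound. Cell-surface CD142 was measured by ELISA 24 h later. Activity was fitted bidirectionally against DMSO, with SRB total-protein staining in parallel cultures for cytotoxicity.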

Read-out in experiment [4]: Vascular cell adhesion molecule 1 (VCAM1), VCAM1 (gene 7412)
The experiment is described as follows: BSK_LPS_VCAM1: BioMAP Diversity Plus: LPS Assay for Vascular cell adhesion molecule 1 (VCAM1) Biomarker Activity (AID 2283086). Summed up: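 HUVEC + PBMC co-culture, LPS system; compound 24 h; VCAM-1 by ELISA; bidirectional fit vs DMSO control; parallel SRB (0.1%, TCA-fixed, 560 nm) for cytotoxicity.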

Read-out in a further experiment: CD38, CD38 (gene 952)
The experiment is described as follows: BSK_SAg_CD38: BioMAP Diversity Plus: SAg Assay for CD38 Biomarker Activity (AID 2283087). Summed up:
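Human HUVEC plus PBMC co-culture stimulated with superantigen; CD38 measured by ELISA 24 h after chemical dosing. Fluorescence read-out, bidirectional fit against DMSO; cytotoxicity tracked in parallel by SRB and Alamar Blue.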

Read-out in another experiment: CD40, CD40 (gene 958)
The experiment is described as follows: BSK_SAg_CD40: BioMAP Diversity Plus: SAg Assay for CD40 Biomarker Activity (AID 2283088). In short, it runs like this:
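HUVEC plus PBMC co-culture, superantigen-activated, with CD40 read by ELISA 24 h after dosing. Curves fitted in both directions against DMSO. Overt cytotoxicity checked by parallel SRB total-protein staining.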

Read-out in the next experiment: CD69, CD69 (gene 969)
Put plainly: BSK_SAg_CD69: BioMAP Diversity Plus: SAg Assay for CD69 Biomarker Activity (AID 2283089).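 As to AC50: cell surface CD69 protein quantified by ELISA with fluorescence detection.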 In short, it runs like this:
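ELISA, fluorescence read-out: CD69 on human umbilical vein endothelial cell + PBMC co-culture, 24 h post-dosing. Gain or loss of signal fitted bidirectionally against DMSO baseline.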

Read-out in experiment [5]: Monocyte Chemoattractant Protein-1 (MCP1), CCL2 (gene 6347)
The experiment is described as follows: BSK_SAg_MCP1: BioMAP Diversity Plus: SAg Assay for Monocyte Chemoattractant Protein-1 (MCP1) Biomarker Activity (AID 2283090). Summed up: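 MCP-1 levels in the endothelial–PBMC SAg co-culture were quantified by ELISA at 24 h post-dosing; both increases and decreases versus DMSO scored. Cytotoxicity monitored by SRB total protein in parallel cultures.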

Read-out in experiment [6]: E-selectin (Homo sapiens) (UniProt P16581)
Put plainly: BSK_SAg_Eselectin: BioMAP Diversity Plus: SAg Assay for Eselectin Biomarker Activity (AID 2283091). Summed up:
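Human umbilical vein endothelial cells co-cultured with peripheral blood mononuclear cells, SAg system. E-selectin is measured by ELISA 24 h after dosing and fitted bidirectionally against DMSO. Cytotoxicity is checked by SRB staining of parallel cultures.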

Molecules are shown by their SMILES. Calls of active or inactive are those of the source. The calls were made as follows: active = hit-call score of the fitted dose curve at least 0.9, where 1 is the maximum; inactive = score below 0.9.

Chain of E-selectin (Homo sapiens) (P16581 whole entry, looked up): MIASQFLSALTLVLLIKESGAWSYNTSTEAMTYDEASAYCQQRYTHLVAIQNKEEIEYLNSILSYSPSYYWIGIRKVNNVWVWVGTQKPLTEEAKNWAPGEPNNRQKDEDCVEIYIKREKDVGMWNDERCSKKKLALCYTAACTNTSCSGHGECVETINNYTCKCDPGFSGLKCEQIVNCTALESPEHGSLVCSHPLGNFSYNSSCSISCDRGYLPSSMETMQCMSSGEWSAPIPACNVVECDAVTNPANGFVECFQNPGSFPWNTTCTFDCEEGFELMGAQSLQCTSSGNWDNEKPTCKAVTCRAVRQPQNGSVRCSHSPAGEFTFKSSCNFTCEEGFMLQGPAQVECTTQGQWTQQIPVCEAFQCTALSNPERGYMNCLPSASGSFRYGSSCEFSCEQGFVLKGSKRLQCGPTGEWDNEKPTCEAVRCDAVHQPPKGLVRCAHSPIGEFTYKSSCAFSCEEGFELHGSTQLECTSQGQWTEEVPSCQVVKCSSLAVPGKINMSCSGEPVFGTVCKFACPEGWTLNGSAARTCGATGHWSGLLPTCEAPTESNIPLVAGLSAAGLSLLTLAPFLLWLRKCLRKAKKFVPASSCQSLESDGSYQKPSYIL

For the molecule `C=CC(N)=O`, the outcome is “inactive” in experiment [1]; “inactive” in [2]; “inactive” in experiment [3]; “inactive” in experiment [4]; “inactive” with CD38, CD38 (gene 952); “inactive” with CD40, CD40 (gene 958). Further, the outcome is “inactive” with CD69, CD69 (gene 969); “inactive” in [5]; “inactive” in [6].
Turning to `O=C(O)C(F)(F)C(F)(F)C(F)(F)C(F)(F)C(F)(F)F`, the outcome in experiment [1] is “inactive”; in experiment [2] it was “inactive”; in experiment [3], “inactive”; in [4], “inactive”; in the experiment with CD38, CD38 (gene 952), “inactive”; with CD40, CD40 (gene 958) it was “inactive”. Moreover, the outcome in the experiment with CD69, CD69 (gene 969) is “inactive”; in experiment [5], “inactive”; in experiment [6] it was “inactive”.
Consider `C1CC2OC2CC1C1CO1` (stereo unspecified), for which the outcome in experiment [1] is “inactive”; in experiment [2] it was “inactive”; in experiment [3], “inactive”; in experiment [4] it was “inactive”; with CD38, CD38 (gene 952), “inactive”; with CD40, CD40 (gene 958) it was “inactive”. Besides, the outcome with CD69, CD69 (gene 969) was “inactive”; in experiment [5], “inactive”; in [6], “inactive”.
One may read the AC50 as the concentration at which the activity in the assay is half-maximal. As to `Clc1ccc(C(c2ccccc2Cl)C(Cl)(Cl)Cl)cc1` (stereo unspecified), the AC50 in [1] was 4.54 µM (active); in experiment [2], 18.3 µM (active); in experiment [3], 23.4 µM (active); in experiment [4] it was 19.2 µM (active); with CD38, CD38 (gene 952), 20.1 µM (active); with CD40, CD40 (gene 958) it was 14.1 µM (active). Moreover, the AC50 is 23.2 µM (active) with CD69, CD69 (gene 969); 21.5 µM (active) in experiment [5]; 24.7 µM (active) in [6].
As for `CCCCCCCCOC(=O)c1ccccc1C(=O)OCCCCCCCC`, the outcome in experiment [1] is “inactive”; in experiment [2], “inactive”; in experiment [3], “inactive”; with CD40, CD40 (gene 958), “inactive”; with CD69, CD69 (gene 969), “inactive”; in [5] it was “inactive”. Also, the outcome in experiment [6] was inactive. Moreover, the AC50 is 7.64 µM (active) in experiment [4] and 11.2 µM (active) with CD38, CD38 (gene 952).
With `CCCN(CCC)N=O`, the outcome is “inactive” in [1]; “inactive” in experiment [2]; “inactive” in [3]; “inactive” in experiment [4]; “inactive” with CD38, CD38 (gene 952); “inactive” in the experiment with CD40, CD40 (gene 958). Further, the outcome in the experiment with CD69, CD69 (gene 969) is “inactive”; in experiment [5], “inactive”; in experiment [6] it was “inactive”.
In the case of `Cc1cccc(C)c1N`, the outcome is “inactive” in experiment [1]; “inactive” in [2]; “inactive” in [3]; “inactive” in [4]; “inactive” in the experiment with CD38, CD38 (gene 952); “inactive” with CD40, CD40 (gene 958). Also, the outcome in the experiment with CD69, CD69 (gene 969) is “inactive”; in [5] it was “inactive”; in [6], “inactive”.
In the case of `ClC1=C(Cl)[C@]2(Cl)[C@@H]3[C@@H]4C[C@@H]([C@H]5O[C@@H]45)[C@@H]3[C@@]1(Cl)C2(Cl)Cl`, the outcome in experiment [1] was “inactive”; in [2], “inactive”; in experiment [3], “inactive”; with CD69, CD69 (gene 969) it was “inactive”; in [5], “inactive”; in experiment [6] it was “inactive”. Besides, the half-maximal activity concentration (AC50) in experiment [4] was 14.4 µM (active); in the experiment with CD38, CD38 (gene 952) it was 14.4 µM (active); with CD40, CD40 (gene 958) it was 11.2 µM (active).
Consider `CC(C)C(=O)OCC(C)(C)C(OC(=O)C(C)C)C(C)C` (stereo unspecified), for which the outcome in experiment [1] was “inactive”; in [2], “inactive”; in experiment [3], “inactive”; in experiment [4], “inactive”; with CD38, CD38 (gene 952), “inactive”; with CD40, CD40 (gene 958) it was “inactive”. In addition, the outcome in the experiment with CD69, CD69 (gene 969) is “inactive”; in experiment [5] it was “inactive”; in experiment [6], “inactive”.
Regarding `Cc1cc(O)ccc1Cl`, the outcome was “inactive” in [1]; “inactive” in experiment [2]; “inactive” in [3]; “inactive” in [4]; “inactive” with CD38, CD38 (gene 952); “inactive” in the experiment with CD40, CD40 (gene 958). Further, the outcome in the experiment with CD69, CD69 (gene 969) is “inactive”; in experiment [5], “inactive”; in experiment [6], “inactive”.
In the case of `CC(c1ccc(O)cc1)(c1ccc(O)cc1)c1ccc(O)cc1`, the AC50 in experiment [1] is 34.6 µM (active); in [2], 26.4 µM (active); in experiment [4], 16.2 µM (active); with CD38, CD38 (gene 952), 24.5 µM (active); with CD40, CD40 (gene 958), 20.5 µM (active); with CD69, CD69 (gene 969), 20 µM (active). In addition, the AC50 in [5] was 25.9 µM (active); in experiment [6], 13.9 µM (active). Besides, the outcome in experiment [3] was inactive.
For the molecule `N#Cc1ccc(N(CC(N)=O)CC(F)(F)F)cc1C(F)(F)F`, the outcome in [1] was “inactive”; in [2] it was “inactive”; in [3], “inactive”; in [4], “inactive”; in the experiment with CD38, CD38 (gene 952) it was “inactive”; with CD40, CD40 (gene 958) it was “inactive”. Moreover, the outcome in the experiment with CD69, CD69 (gene 969) is “inactive”; in [5] it was “inactive”; in experiment [6], “inactive”.
`ClC1=C(Cl)[C@]2(Cl)[C@@H]3[C@H]4C[C@H]([C@@H]5O[C@H]45)[C@@H]3[C@@]1(Cl)C2(Cl)Cl`: the outcome is “inactive” in [1]; “inactive” in experiment [2]; “inactive” in [3]; “inactive” with CD38, CD38 (gene 952); “inactive” in the experiment with CD69, CD69 (gene 969); “inactive” in experiment [5]. For the same molecule, the AC50 in the experiment with CD40, CD40 (gene 958) is 8.47 µM (active); in experiment [6], 5.87 µM (active).
`COS(=O)(=O)OC`: the outcome was “inactive” in experiment [1]; “inactive” in [2]; “inactive” in experiment [3]; “inactive” in experiment [4]; “inactive” in the experiment with CD38, CD38 (gene 952); “inactive” with CD40, CD40 (gene 958). The outcome in the experiment with CD69, CD69 (gene 969) was “inactive”; in experiment [5], “inactive”; in experiment [6], “inactive”.
`Cc1cc(-c2ccc(N)c(C)c2)ccc1N`: in [1], the AC50 is 7.16 µM (active). Further, the outcome in [2] is “inactive”; in [3], “inactive”; in experiment [4], “inactive”; with CD38, CD38 (gene 952), “inactive”; with CD40, CD40 (gene 958) it was “inactive”; with CD69, CD69 (gene 969), “inactive”. Moreover, the outcome in [5] and in experiment [6] was inactive.
Turning to `CCC(C)(c1ccc(O)cc1)c1ccc(O)cc1`, the AC50 in experiment [1] was 13.3 µM (active); in experiment [2], 20 µM (active); in [4] it was 20 µM (active); in the experiment with CD38, CD38 (gene 952), 25.6 µM (active); in the experiment with CD40, CD40 (gene 958) it was 20 µM (active); with CD69, CD69 (gene 969), 20 µM (active). Besides, the results for the AC50 in experiment [5] and in experiment [6] were 20 µM (active) and 16.8 µM (active), respectively. Further, the result in experiment [3] was inactive.
Regarding `Oc1ccc(Cl)cc1Cl`, the outcome is “inactive” in experiment [1]; “inactive” in [2]; “inactive” in [3]; “inactive” in experiment [4]; “inactive” with CD38, CD38 (gene 952); “inactive” with CD40, CD40 (gene 958). The outcome in the experiment with CD69, CD69 (gene 969) was “inactive”; in experiment [5], “inactive”; in experiment [6], “inactive”.
Turning to `Cc1ccccc1CO[C@@H]1C[C@@]2(C(C)C)CC[C@]1(C)O2`, the outcome in [1] is “inactive”; in experiment [2] it was “inactive”; in experiment [3] it was “inactive”; in experiment [4] it was “inactive”; in the experiment with CD38, CD38 (gene 952), “inactive”; with CD40, CD40 (gene 958), “inactive”. The outcome in the experiment with CD69, CD69 (gene 969) was “inactive”; in experiment [5] it was “inactive”; in experiment [6], “inactive”.

These data come from PubChem BioAssay (EPA / NIEHS).
